Assay results reported in PubChem BioAssay (NCATS).
Results filed as inconclusive are left out. The source made the active and inactive calls. Unless noted, calls come from the whole dose curve.

Tests used:
[1] = qHTS for Inhibitors of the Functional Ribonucleoprotein Complex (vRNP) of Lassa (LASV) Arenavirus: LASV Primary Screen - GLuc reporter signal (AID 1347082; calls by dose curve; tested in HEK293 reporter line; note: series mostly up to about 57 µM; nearly all actives have a fitted effect of over 60% in size)
[2] = qHTS for Inhibitors of the Functional Ribonucleoprotein Complex (vRNP) of Lassa (LASV) Arenavirus: Viability assay - alamar blue signal for LASV Primary Screen (AID 1347083; calls by dose curve; tested in HEK293 reporter line; note: series mostly up to about 57 µM; nearly all actives have a fitted effect of over 80% in size)
[3] = qHTS for Inhibitors of the Functional Ribonucleoprotein Complex (vRNP) of Lymphocytic Choriomeningitis Arenaviruses (LCMV): Viability assay - alamar blue signal for LCMV Primary Screen (AID 1347085; calls by dose curve; tested in HEK293 reporter line; note: series mostly up to about 57 µM; nearly all actives have a fitted effect of over 80% in size)
[4] = target: Nucleoprotein (Lymphocytic choriomeningitis virus (strain Armstrong)) (UniProt P09992); experiment: qHTS for Inhibitors of the Functional Ribonucleoprotein Complex (vRNP) of Lymphocytic Choriomeningitis Arenaviruses (LCMV): LCMV Primary Screen - GLuc reporter signal (AID 1347086); note: series mostly up to about 57 µM; nearly all actives have a fitted effect of over 70% in size
Sequence of Nucleoprotein (Lymphocytic choriomeningitis virus (strain Armstrong)) (P09992 whole entry, looked up): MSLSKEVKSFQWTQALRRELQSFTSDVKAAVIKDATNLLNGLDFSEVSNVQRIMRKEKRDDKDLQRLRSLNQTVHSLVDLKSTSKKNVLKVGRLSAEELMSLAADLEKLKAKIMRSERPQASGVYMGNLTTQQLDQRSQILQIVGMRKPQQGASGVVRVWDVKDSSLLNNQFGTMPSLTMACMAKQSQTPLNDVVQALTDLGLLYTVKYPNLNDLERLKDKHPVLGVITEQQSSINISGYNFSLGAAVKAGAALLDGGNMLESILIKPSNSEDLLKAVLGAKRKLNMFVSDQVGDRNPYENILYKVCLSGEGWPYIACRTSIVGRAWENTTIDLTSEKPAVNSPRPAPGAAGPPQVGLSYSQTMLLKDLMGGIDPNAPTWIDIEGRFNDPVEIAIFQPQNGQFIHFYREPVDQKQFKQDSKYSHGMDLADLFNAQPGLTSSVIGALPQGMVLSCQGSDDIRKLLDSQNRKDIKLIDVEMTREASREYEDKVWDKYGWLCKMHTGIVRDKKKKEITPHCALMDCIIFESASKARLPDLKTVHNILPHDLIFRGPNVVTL

[5] = target: Tyrosine-protein phosphatase non-receptor type substrate 1 (Homo sapiens) + Leukocyte surface antigen CD47 (Homo sapiens) (UniProt P78324+Q08722); experiment: CD47-SIRPalpha protein protein interaction - Alpha assay qHTS validation (AID 1347059; active = well fitted curve in the direction sought with a large enough effect; an effect the other way counts as inactive or inconclusive;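 note: bead proximity luminescence from CD47 binding SIRPalpha after compound preincubation with SIRPalpha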)
Sequence of Tyrosine-protein phosphatase non-receptor type substrate 1 (Homo sapiens) + Leukocyte surface antigen CD47 (Homo sapiens) (P78324 whole entry, looked up): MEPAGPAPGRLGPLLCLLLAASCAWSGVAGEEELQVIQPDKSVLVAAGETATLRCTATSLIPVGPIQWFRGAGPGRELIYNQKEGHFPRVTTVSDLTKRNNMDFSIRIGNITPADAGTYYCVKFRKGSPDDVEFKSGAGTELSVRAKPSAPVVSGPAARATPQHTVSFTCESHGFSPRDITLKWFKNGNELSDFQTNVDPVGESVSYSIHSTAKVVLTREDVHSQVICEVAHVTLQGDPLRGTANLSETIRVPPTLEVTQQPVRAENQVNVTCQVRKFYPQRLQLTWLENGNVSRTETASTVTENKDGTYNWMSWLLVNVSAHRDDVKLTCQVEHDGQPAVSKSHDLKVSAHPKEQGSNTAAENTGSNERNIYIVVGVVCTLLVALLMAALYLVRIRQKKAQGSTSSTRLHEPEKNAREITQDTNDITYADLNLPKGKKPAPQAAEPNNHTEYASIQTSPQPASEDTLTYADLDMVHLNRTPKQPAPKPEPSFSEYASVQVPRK
Sequence of Tyrosine-protein phosphatase non-receptor type substrate 1 (Homo sapiens) + Leukocyte surface antigen CD47 (Homo sapiens) (Q08722 whole entry, looked up): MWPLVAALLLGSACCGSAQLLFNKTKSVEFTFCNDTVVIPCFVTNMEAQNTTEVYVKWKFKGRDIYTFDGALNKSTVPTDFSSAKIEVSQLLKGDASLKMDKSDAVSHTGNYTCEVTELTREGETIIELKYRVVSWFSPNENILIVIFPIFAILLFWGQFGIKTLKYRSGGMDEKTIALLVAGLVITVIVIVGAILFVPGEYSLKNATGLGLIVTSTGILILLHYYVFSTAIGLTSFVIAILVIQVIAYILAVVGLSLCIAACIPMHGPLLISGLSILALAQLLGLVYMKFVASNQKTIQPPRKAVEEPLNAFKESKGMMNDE
Method in brief: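 Biotinylated Avi-tagged SIRPalpha (25 nM) preincubated 30 min with compound, then His-tagged CD47 (12.5 nM) added 30 min; AlphaScreen with Ni-NTA acceptor and streptavidin donor beads. PBS pH 7.4, 0.05% IGEPAL, room temperature; 7-point titrations.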

[6] = target: Parathyroid hormone/parathyroid hormone-related peptide receptor (Homo sapiens) (UniProt Q03431); experiment: qHTS for PTHR1 Agonists: Optimization Screen against the NCGC LOPAC library (AID 1347079; active = well fitted curve in the direction sought with a large enough effect; an effect the other way counts as inactive or inconclusive;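 note: GloSensor cAMP luminescence in HEK-293 GP2 cells expressing human PTHR1 with IBMX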)
Sequence of Parathyroid hormone/parathyroid hormone-related peptide receptor (Homo sapiens) (Q03431 whole entry, looked up): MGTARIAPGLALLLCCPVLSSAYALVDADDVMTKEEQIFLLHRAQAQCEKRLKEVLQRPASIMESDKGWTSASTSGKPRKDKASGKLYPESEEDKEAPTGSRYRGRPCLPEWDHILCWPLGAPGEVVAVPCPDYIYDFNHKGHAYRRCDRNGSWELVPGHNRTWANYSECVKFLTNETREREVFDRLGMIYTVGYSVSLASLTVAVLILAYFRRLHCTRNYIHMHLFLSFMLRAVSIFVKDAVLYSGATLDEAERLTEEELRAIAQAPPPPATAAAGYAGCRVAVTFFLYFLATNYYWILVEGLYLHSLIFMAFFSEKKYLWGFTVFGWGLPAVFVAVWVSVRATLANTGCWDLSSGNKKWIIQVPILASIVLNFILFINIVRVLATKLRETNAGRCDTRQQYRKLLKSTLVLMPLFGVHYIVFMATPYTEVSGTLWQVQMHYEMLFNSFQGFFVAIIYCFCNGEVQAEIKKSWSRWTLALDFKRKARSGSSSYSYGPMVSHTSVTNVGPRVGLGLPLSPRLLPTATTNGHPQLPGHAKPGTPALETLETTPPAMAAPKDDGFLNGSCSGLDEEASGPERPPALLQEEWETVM
Method in brief: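 Agonist readout: GloSensor cAMP luminescence, read after 15 min at room temperature. HEK-293-derived GP2 line carries PTHR1; compounds tested as a titration for 1 hr at 37C in presence of IBMX. M-PTH (1-15) served as control.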

[7] = qHTS of pediatric cancer cell lines to identify multiple opportunities for drug repurposing: Primary screen for TC32 cells (AID 1347089; active = well fitted curve in the direction sought with a large enough effect; an effect the other way counts as inactive or inconclusive; note: nearly all actives have a fitted effect of over 60% in size)
Method in brief: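 Luminescent ATP read-out (CellTiter-Glo) of metabolically active TC32 cells after 48 h exposure. Concentration-response curves came from 11-point (MIPE, 0.78 nM–46 µM) or 8-point (NPC, 0.59 nM–46 µM) primary titrations; follow-up used 11 points.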

[8] = qHTS of pediatric cancer cell lines to identify multiple opportunities for drug repurposing: Primary screen for DAOY cells (AID 1347090; active = well fitted curve in the direction sought with a large enough effect; an effect the other way counts as inactive or inconclusive; note: series mostly up to about 46 µM; nearly all actives have a fitted effect of over 55% in size)
Method in brief: (§1)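 Viability measured as metabolically active cells via CellTiter-Glo luminescence following 48 hours of compound exposure, 11-point dilutions in confirmatory testing. 500-1,000 cells/well plated 5 hours before dosing; controls were DMSO and 2.3 µM bortezomib.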

[9] = qHTS of pediatric cancer cell lines to identify multiple opportunities for drug repurposing: Primary screen for SJ-GBM2 cells (AID 1347091; active = well fitted curve in the direction sought with a large enough effect; an effect the other way counts as inactive or inconclusive)
Method in brief: as §1

[10] = qHTS of pediatric cancer cell lines to identify multiple opportunities for drug repurposing: Primary screen for A673 cells (AID 1347092; active = well fitted curve in the direction sought with a large enough effect; an effect the other way counts as inactive or inconclusive; note: nearly all actives have a fitted effect of over 45% in size)
Method in brief: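 Cell viability of A673 measured by CellTiter-Glo ATP luminescence after 48 hours compound exposure. Dilution series spanned 0.78 nM to 46 µM (MIPE, 11-point) or 0.59 nM to 46 µM (NPC, 8-point); bortezomib 2.3 uM positive control.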

[11] = qHTS of pediatric cancer cell lines to identify multiple opportunities for drug repurposing: Primary screen for BT-37 cells (AID 1347094; active = well fitted curve in the direction sought with a large enough effect; an effect the other way counts as inactive or inconclusive; note: series mostly up to about 57 µM)
Method in brief: (§2)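 Viability was measured as metabolically active cells after 48 hours of treatment, read by CellTiter-Glo luminescence. Compounds were tested at multiple final concentrations, giving concentration-response curves.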

[12] = qHTS of pediatric cancer cell lines to identify multiple opportunities for drug repurposing: Primary screen for NB-EBc1 cells (AID 1347095; active = well fitted curve in the direction sought with a large enough effect; an effect the other way counts as inactive or inconclusive)
Method in brief: as §2

[13] = qHTS of pediatric cancer cell lines to identify multiple opportunities for drug repurposing: Primary screen for U-2 OS cells (AID 1347096; active = well fitted curve in the direction sought with a large enough effect; an effect the other way counts as inactive or inconclusive; note: nearly all actives have a fitted effect of over 50% in size)
Method in brief: (§3)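 Viability after 48 h compound treatment at 37C, 500-1,000 cells/well, read as ATP luminescence with CellTiter-Glo. Primary screens used 11-point (MIPE, 0.78 nM-46 µM) or 8-point (NPC, 0.59 nM-46 µM) final concentrations; follow-up screens used 11-point dilutions.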

[14] = qHTS of pediatric cancer cell lines to identify multiple opportunities for drug repurposing: Primary screen for Saos-2 cells (AID 1347097; active = well fitted curve in the direction sought with a large enough effect; an effect the other way counts as inactive or inconclusive; note: nearly all actives have a fitted effect of over 40% in size)
Method in brief: as §2

[15] = qHTS of pediatric cancer cell lines to identify multiple opportunities for drug repurposing: Primary screen for SK-N-SH cells (AID 1347098; active = well fitted curve in the direction sought with a large enough effect; an effect the other way counts as inactive or inconclusive;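 note: DMSO served as neutral control and bortezomib at 2.3 µM as positive control; nearly all actives have a fitted effect of over 65% in size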)
Method in brief: (§4)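 Cells (500-1,000/well) rested 5 h, then received compounds for 48 h; metabolically active cells were measured by CellTiter-Glo luminescence. Final concentrations spanned up to 46 µM (MIPE, 11-point) or 0.59 nM-46 µM (NPC, 8-point) in primary screens, 11-point in follow-ups.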

[16] = qHTS of pediatric cancer cell lines to identify multiple opportunities for drug repurposing: Primary screen for LAN-5 cells (AID 1347100; active = well fitted curve in the direction sought with a large enough effect; an effect the other way counts as inactive or inconclusive)
Method in brief: as §3

[17] = qHTS of pediatric cancer cell lines to identify multiple opportunities for drug repurposing: Primary screen for BT-12 cells (AID 1347101; active = well fitted curve in the direction sought with a large enough effect; an effect the other way counts as inactive or inconclusive; note: nearly all actives have a fitted effect of over 25% in size)
Method in brief: as §4

[18] = qHTS of pediatric cancer cell lines to identify multiple opportunities for drug repurposing: Primary screen for Rh18 cells (AID 1347102; active = well fitted curve in the direction sought with a large enough effect; an effect the other way counts as inactive or inconclusive; note: nearly all actives have a fitted effect of over 65% in size)
Method in brief: as §3

Measured: Potency

Cc1ccc(S(=O)(=O)NC(=O)NC2CCCC2)cc1
inactive: [1] | [2] | [3] | [4]

CCOc1ccc(Cc2nccc3cc(OCC)c(OCC)cc23)cc1OCC
inactive: [1] | [2] | [3]

COc1cccc2c1C(=O)c1c(O)c3c(c(O)c1C2=O)C[C@@](O)(C(=O)CO)C[C@@H]3O[C@H]1C[C@H](N)[C@H](O[C@@H]2CCCCO2)[C@H](C)O1
inactive: [1]

COc1ccc(C(=O)N2CCCC2=O)cc1
inactive: all assays above

COc1ccc([C@@H]2Sc3ccccc3NC(=O)[C@@H]2O)cc1
inactive: [1]

Cc1nc2n(c(=O)c1CCN1CCC(C(=O)c3ccc(F)cc3)CC1)CCS2
inactive: [1] | [2] | [3]

Cc1cccc(C)c1NC(=O)CN1CCCC1
inactive: [1] | [2] | [3] | [4]

Cc1sccc1Br
inactive: [1] | [2] | [3] | [4]

COc1cc2c(cc1OC)C(C(C(=O)N(CCc1ccc(OC)c(OC)c1OC)CCc1ccc(OC)c(OC)c1OC)c1ccccc1)=NCC2 (stereo not drawn)
inactive: [1] | [2] | [3] | [4]

CCCCCC(N)=O
inactive: [1] | [2] | [3] | [4]

NC(CSCC(=O)O)C(=O)O (stereo not drawn)
inactive: [1] | [2] | [3] | [4]

C=CCOc1ccccc1OCC(O)CNC(C)C (stereo not drawn)
inactive: [1] | [2] | [3] | [4]

COc1ccc(CN(CCN(C)C)c2ccccn2)cc1
inactive: [1] | [2] | [3] | [4]

CCOC(=O)OC(C)OC(=O)[C@@H]1N2C(=O)[C@@H](NC(=O)[C@H](N)c3ccccc3)[C@H]2SC1(C)C (stereo partly drawn)
inactive: [1] | [2] | [3] | [4]

Cn1cnc2c1c(=O)[nH]c(=O)n2C
inactive: [1] | [2] | [3] | [4]

CCCCCCCCCCOCC(O)CN (stereo not drawn)
inactive: [1] | [2] | [3] | [4]

Oc1cccc2[nH]ccc12
inactive: [1] | [2] | [3] | [4]

CCc1cccc(N(C)C(N)=Nc2cccc3ccccc23)c1
inactive: [1] | [2] | [3] | [4]

CO[C@@H]1[C@@H](O[C@@H]2O[C@H](C)[C@@H](O[C@H]3C[C@@](C)(O)[C@@H](O)[C@H](C)O3)[C@H](N(C)C)[C@H]2O)[C@@H](CC=O)C[C@@H](C)[C@@H](O[C@@H]2CC[C@H](N(C)C)[C@@H](C)O2)/C=C/C=C/C[C@@H](C)OC(=O)C[C@H]1OC(C)=O
inactive: [1] | [2] | [3] | [4]

c1ccc([C@H]2CN3CCSC3=N2)cc1
inactive: [1] | [2] | [3] | [4]

O=C(O)CNC(=O)c1ccccc1I
inactive: [1] | [2] | [3] | [4]

OCC(CO)N[C@H]1C[C@](O)(CO)[C@@H](O)[C@H](O)[C@H]1O
inactive: [1] | [2] | [3] | [4]

Nc1ccc(C(=O)NCC(=O)O)cc1
inactive: [1] | [2] | [3] | [4]

CCN1C(=O)c2ccccc2C1Nc1ccc(OCCN2CCCCC2)cc1 (stereo not drawn)
inactive: [1] | [2] | [3] | [4]

CC(COc1ccccc1)NC(C)C(O)c1ccc(O)cc1 (stereo not drawn)
inactive: [1] | [2] | [3] | [4]

c1ccc(CN(CC2=NCCN2)c2ccccc2)cc1
inactive: [1] | [2] | [3] | [4]

O=C1c2ccccc2C(=O)C1c1ccc(Br)cc1
inactive: [1] | [2] | [3] | [4]

O=[N+]([O-])c1nccn1CO[C@@H](CO)[C@H](O)CO
inactive: [1] | [2] | [3] | [4]
